The text below walks through data of PubChem BioAssay AID1671190 (National Center for Advancing Translational Sciences (NCATS), 2021).

Structures are written as SMILES. About 6,100 (1.1%) of roughly 580,000 compounds were called active. Entries that show only a call come without a potency. Inconclusive results (about 15%) are left out. The call rests on the fitted dose curve; in most records, active means well fitted inhibition curve with a large enough effect; inconclusive means small, poorly fitted or top-dose-only effect, or another doubt; inactive means no such curve, though single readings can be large or run the other way. The sample as a whole holds a higher share of actives than the screen did.
Potency means the concentration at half of the fitted maximal effect.

Polyunsaturated fatty acid lipoxygenase ALOX12 (Homo sapiens), sequence (P18054 whole entry, looked up): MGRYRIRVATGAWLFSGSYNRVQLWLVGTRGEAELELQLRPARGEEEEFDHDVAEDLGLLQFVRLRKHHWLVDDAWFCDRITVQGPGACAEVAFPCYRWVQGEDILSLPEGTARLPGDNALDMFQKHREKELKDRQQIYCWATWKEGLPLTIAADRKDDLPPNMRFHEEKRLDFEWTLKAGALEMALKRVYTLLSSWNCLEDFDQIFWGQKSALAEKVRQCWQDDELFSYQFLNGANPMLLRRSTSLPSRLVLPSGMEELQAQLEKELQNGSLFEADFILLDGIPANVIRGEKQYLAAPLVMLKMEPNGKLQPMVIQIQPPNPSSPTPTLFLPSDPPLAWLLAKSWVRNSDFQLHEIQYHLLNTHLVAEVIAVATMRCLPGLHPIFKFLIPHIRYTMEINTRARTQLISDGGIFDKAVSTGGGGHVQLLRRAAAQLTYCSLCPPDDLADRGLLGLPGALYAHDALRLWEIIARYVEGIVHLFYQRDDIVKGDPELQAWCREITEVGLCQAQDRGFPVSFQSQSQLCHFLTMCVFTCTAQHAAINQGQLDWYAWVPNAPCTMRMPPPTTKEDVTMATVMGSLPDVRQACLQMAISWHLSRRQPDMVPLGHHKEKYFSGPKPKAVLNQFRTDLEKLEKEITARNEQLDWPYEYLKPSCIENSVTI

In this assay the target is Polyunsaturated fatty acid lipoxygenase ALOX12 (Homo sapiens) (UniProt P18054). The assay is described as follows: Primary qHTS assay for inhibitors of human arachidonate 12S-lipoxygenase (ALOX12): Round 2. The conditions noted are these: purified 12hLO, xylenol orange hydroperoxide absorbance; series mostly up to 108 µM. The method in brief:
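Purified human 12hLO (150 nM final) in 25 mM Hepes, 0.01% Triton X-100, pH 7.0 was preincubated 15 min at room temperature with compound. Then 40 uM arachidonic acid was added, 30 min. Hydroperoxide was read by Fe-XO absorbance ratio 573/405 nm.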
A general note: Quantitative high-throughput screening tests each substance at several concentrations.
As for `O=C(CSCc1ccc(Cl)cc1)N1CCCCC1`, the Potency entry was “inactive”. Same read-out and setting: then `CC(C)Oc1ccc(NC(=O)c2ccc(Cl)cc2)cc1`, with “inactive”. In the case of `COc1ccc(-c2cn(-c3ccc(C)cc3)c(=O)n2CC(=O)Nc2ccc(OC)c(OC)c2)cc1`, the Potency result was “inactive”. The same measure, in the same setting: the result for `CCOC(=O)c1ccc(NC(=O)N2Cc3[nH]cnc3C[C@H]2c2nc(-c3ccc(Cl)cc3)no2)cc1` reads “inactive”; that for `Cc1[nH]c2ccccc2c1/C=N/c1sc2c(c1C#N)CCC(C)C2` (centres undefined), 22.4 µM (active). Regarding `O=[N+]([O-])/C=C/c1ccc(-c2ccccc2)o1`, the Potency was 22.4 µM (active). Still for that read-out and setting: the result for `O=C(CNc1ccccc1)NNC(=O)c1cc(-c2ccccc2)nn1-c1ccccc1` reads “inactive”. Same read-out and setting: the result for `COC(=O)c1ccc(C(=O)OC(C)C(=O)C23CC4CC(CC(C4)C2)C3)cc1` (centres undefined) reads “inactive”; that for `S=C(NCCc1ccc(Cl)cc1)Nc1ccc(Oc2ccccc2)cc1`, 17.8 µM (active). Same read-out and setting: then `COc1cc2c(cc1O)NC(=O)CC2c1cn[nH]c1-c1cc(C)ccc1C` (centres undefined), with “inactive”; and `CN1CCN(C(=O)CCCC(=O)O)CC1`, with “inactive”; and `CCCOc1ccc(-c2nc(C#N)c(N3CCN(C(=O)c4ccco4)CC3)o2)cc1`, with “inactive”.

As to `Cc1ccc(Nc2nnc(SCC(=O)c3ccc(Cl)s3)s2)cc1C`, the Potency entry is “inactive”. For the compound `COC(=O)C1=C(C)N(Cc2ccccc2C(F)(F)F)C(=NCc2ccc(OC)cc2)NC1c1cccc(C(F)(F)F)c1` (centres undefined), the Potency entry is “inactive”.

`CC(C)C(=O)N1CCN(C(=O)c2cc3ccccc3n2C)CC1`: the Potency entry was “inactive”. Still for that read-out and setting: the result for `CCCCCCc1cc2c3c(c(=O)oc2cc1OCC(=O)C(C)(C)C)CCCC3` reads “inactive”.

Consider `O=C(c1ccco1)N1CCN=C1SCc1cccc(Cl)c1`, for which the Potency entry was “inactive”. Still for that read-out and setting: then `Cc1c(CCC(=O)NCc2ccc3c(c2)OCO3)c(=O)oc2cc(O)ccc12`, with “inactive”; and `COC(=O)c1ccc(OC)cc1OCc1ccccc1C#N`, with “inactive”; and `Cc1ccccc1S(=O)(=O)N1CCCC(CCC(=O)NCC2CCCCC2)C1` (centres undefined), with “inactive”. The same measure, in the same setting: then `COc1ccc(C(=O)/C(C#N)=C\c2ccccc2OC(F)F)cc1`, with “inactive”; and `COc1ccc(S(=O)(=O)N[C@@H]2C=C[C@@H](CC(=O)N3CCc4ccccc4C3)O[C@@H]2CO)cc1`, with 25.1 µM (active); and `COc1cccc(/C=C2\Oc3cc(OS(=O)(=O)c4ccc(C)cc4)ccc3C2=O)c1OC`, with “inactive”. The same measure, in the same setting: the result for `NS(=O)(=O)c1ccc(CCNc2ncnc3c2cnn3-c2ccccc2Cl)cc1` reads “inactive”; that for `CC(C)CC1CCCN1` (centres undefined), “inactive”.

On to `C/C(=N\NC(=O)NC1CCCCC1)c1ccc(OC(F)F)cc1OC(F)F`, for which the Potency result is “inactive”. Same read-out and setting: the result for `COc1ccc(C2=CC(c3ccccc3Cl)n3nc(-c4ccc(Cl)cc4)nc3N2)cc1` (centres undefined) reads 5.01 µM (active). Turning to `Cc1cccnc1NC(=O)c1ccc2nc(C)c(C)nc2c1`, the Potency result is “inactive”. On the same count and under the same terms, the result for `Cc1cc(S(=O)(=O)N2CCCC2c2nnc3ccccn23)ccc1Br` (centres undefined) reads “inactive”; that for `CC(C)CCNC(=O)COC(=O)c1cc(-c2ccco2)nc2ccccc12`, 6.31 µM (active).

On to `COc1ccc(CN2CCC3(Cc4ccccc4CNC3=O)C2)cc1OC` (centres undefined), for which the activity change, negative = inhibition was 8.59% [at 6.33 µM] (inactive).

Consider `COc1ccc(C2NC(=O)C(=O)/C2=C(\O)c2ccc(Cl)cc2)cc1OC` (centres undefined), for which the Potency was 28.2 µM (active). Same read-out and setting: the result for `COc1ccccc1N1CCN(C(=O)C2CCN(S(=O)(=O)c3c(C)noc3/C=C/c3ccc(C)cc3)CC2)CC1` reads “inactive”; that for `Cc1ccc(-n2nnc(C(=O)NCC(C)C)c2C)cc1Cl`, “inactive”.

Take `Cc1cccc(CN2CCC3(Cc4ccccc4CNC3=O)C2)c1` (centres undefined): the activity change, negative = inhibition is 3.12% [at 6.33 µM] (inactive). Consider `CC(Oc1cccc(Cl)c1)C(=O)Nc1ccc(S(=O)(=O)Nc2ncccn2)cc1` (centres undefined), for which the Potency result is “inactive”. Still for that read-out and setting: the result for `Cc1ccc(CSc2nsc(C)c2C#N)cc1` reads “inactive”; that for `O=C(COc1ccc(F)cc1)Nc1ccc2oc(-c3ccc(F)cc3)nc2c1`, “inactive”. The same measure, in the same setting: the result for `O=C(NCCc1ccco1)C1c2ccccc2C(=O)N(Cc2ccccc2)C12CCCC2` (centres undefined) reads “inactive”. Same read-out and setting: then `Cc1ccc(NC(=S)NCCc2ccc(Cl)cc2)c(C)c1`, with 35.5 µM (active). As for `CCc1ccc(N(Cc2cccs2)C(=O)c2ccccc2C)cc1`, the Potency entry is “inactive”.

For the compound `CC(=O)Nc1ccc(Cl)c(-c2nc3cc(C)ccc3o2)c1`, the Potency result was “inactive”. In the case of `COc1cccc(Oc2coc3cc(OC)ccc3c2=O)c1`, the Potency result is “inactive”. On the same count and under the same terms, the result for `CC(OC(=O)c1cc2cc(F)ccc2s1)C(=O)N1CCNC1=O` (centres undefined) reads “inactive”; that for `S=c1[nH]nc(-c2ccc(Cl)cc2)n1CC1CCCO1` (centres undefined), 44.7 µM (active). The same measure, in the same setting: then `COc1ccc(NC2CC(=O)N(C)C2=O)cc1` (centres undefined), with “inactive”; and `CC(=O)CCC1=C(C)CCCC1(C)C`, with “inactive”.

Take `COc1ccc(CN2CCN(Cc3cccnc3)CC2)cc1OCc1ccccc1`: the Potency was 0.708 µM (active).

Regarding `COc1cccc(S(=O)(=O)N2CCCCCCNC(=O)[C@@H]3CCC[C@@H]32)c1`, the Potency result is “inactive”. The same measure, in the same setting: then `Cc1c(NC(=S)NC(=O)CCc2ccccc2)c(=O)n(-c2ccccc2)n1C`, with “inactive”.

As to `O=C(c1cccc(Br)c1)N1CCC(CCc2ccc(O)cc2)CC1`, the Potency entry is “inactive”. Same read-out and setting: the result for `O=C(CSc1nc2ccc(NC(=O)c3ccc(F)cc3)cc2s1)NC1CCCCC1` reads 3.98 µM (active); that for `O=C1Nc2ccc(-c3ccc(Cl)cc3)cc2C(=O)N2CC[C@H](NC(=O)N3CCOCC3)[C@@H]12`, “inactive”; that for `O=S1(=O)CC(N2CCSCC2)CN1Cc1cn(Cc2cccc(Cl)c2)nn1` (centres undefined), “inactive”. Same read-out and setting: then `CCCCNC(=O)C(C#N)c1nc2ccccc2nc1N1CCN(C(=O)OCC)CC1` (centres undefined), with “inactive”; and `COc1cc(=O)n(-c2ccc(C)cc2)nc1C(=O)Nc1cccc(Cl)c1C`, with “inactive”. Turning to `Cc1cccc(CN2CCN(C3CN(Cc4cn(Cc5cc(C)cc(C)c5)nn4)S(=O)(=O)C3)CC2)c1` (centres undefined), the Potency result is “inactive”. Consider `CCc1sc(C(=O)NC(C)C)cc1C`, for which the Potency result was “inactive”.

`CCCN1C2=C(C(=O)CCC2)C(c2ccc(O)c(Br)c2)C2=C1CCCC2=O`: the Potency result is “inactive”. On to `Cc1noc(C)c1-c1cc(NCc2cccnc2)ncn1`, for which the Potency is 31.6 µM (active). The same measure, in the same setting: the result for `N#Cc1cccc(CN2CCC(c3ccnn3CCO)CC2)c1` reads “inactive”; that for `S=C(Cc1ccccc1)SC/C=C/c1ccccc1`, “inactive”; that for `CC(CCc1ccccc1)NC(=O)C1CC=CCC1` (centres undefined), “inactive”. For the compound `FC(F)(F)c1ccccc1-c1nc(-n2ccnc2)c2ccccc2n1`, the Potency was 15.8 µM (active).
